Measured values from PubChem BioAssay (Tox21).
“And” between values parts separate entries of the source, which are not always exact repeats. Identical values can stand only once. Records with an inconclusive call do not appear. Entries that show only a call come without a potency. A structure can be active in one record and inactive in another. The source made the active and inactive calls. Unless noted, calls follow the shape of the dose curve; as a rule, active = well fitted cell-killing curve with a large enough effect in the repeat runs; inconclusive = weak or mixed curves; inactive = flat fitted curve, though single readings scatter.

Test system: not listed separately
Test: qHTS assay to identify small molecule antagonists of the estrogen receptor beta (ER-beta) signaling pathway - cell viability counter screen (AID 1259382); also: nearly all actives have a fitted effect of over 55% in size;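 as to activity change, negative = cytotoxicity: HEK293T cells carrying ER-beta-UAS-bla reporter stimulated with estradiol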
Settings: ER-beta-UAS-bla HEK293T viability, CellTiter-Glo luminescence, 16 h; series mostly up to 92.4 µM; activity change, negative = cytotoxicity: at the top concentration
In short: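 ER-beta-UAS-bla HEK293T cells (2,000/well, 2% charcoal-stripped FBS) were pre-incubated 6 hr at 37C, then given compound plus 1nM final 17-beta-estradiol for 16 hr. Viability was read in the same wells by CellTiter-Glo luminescence after 30 min at room temperature.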
Potency is read from the fitted curve at half-maximal effect.

| SMILES | Potency | activity change, negative = cytotoxicity |
| --- | --- | --- |
| O=Cc1ccccc1O | inactive |  |
| C[C@]12CCC(=O)C=C1CC[C@@H]1[C@@H]2C(=O)C[C@@]2(C)[C@H]1CC[C@]2(O)C(=O)CO | inactive |  |
| O=[N+]([O-])c1ccc2c(c1)Cc1ccccc1-2 | inactive |  |
| S=C(NC1CCCCC1)NC1CCCCC1 | inactive |  |
| CN(C)CCN(Cc1cccs1)c1ccccn1 | inactive |  |
| OC1CCCCCCCCCCC1 | inactive |  |
| COC(=O)CCC(=O)OC | inactive |  |
| CCCCC(CC)COCC1CO1 (centres undefined) | inactive |  |
| Nc1ccccc1N | inactive |  |
| CCC(C)CO (centres undefined) | inactive |  |
| Nc1ncnc2nc[nH]c12 | inactive |  |
| c1cc(N(CC2CO2)CC2CO2)ccc1OCC1CO1 (centres undefined) | inactive |  |
| Nc1ccc(Nc2ccccc2)cc1 | inactive |  |
| O=C(/C=C/C=C/c1ccc2c(c1)OCO2)N1CCCCC1 | inactive |  |
| CCCCOCCOCCO | inactive |  |
| c1ccc2c(c1)Oc1ccccc1S2 | inactive |  |
| c1ccncc1 | inactive |  |
| Nc1ccc(Cl)cc1Cl | inactive |  |
| CCCCCCCCCCCO | inactive |  |

| SMILES | Potency | activity change, negative = cytotoxicity |
| --- | --- | --- |
| CCCCOCCOCCOCCO | inactive |  |
| CCC(C)OC(=O)c1ccc(O)cc1 (centres undefined) | inactive |  |
| CCOC(=O)C(C#N)=C(c1ccccc1)c1ccccc1 | inactive |  |
| CCC(C)(O)CCCC(C)C (centres undefined) | inactive |  |
| CC(=O)CC/C=C(\C)CCC=C(C)C | inactive |  |
| CC1=CC2C3CC(C=C3C)C2C1 (centres undefined) | inactive |  |
| Cn1cnc([N+](=O)[O-])c1Sc1ncnc2nc[nH]c12 |  | -23% [at 42.5 µM] (inactive) |
| C=CC(C)(CCC=C(C)C)OC(C)=O (centres undefined) | inactive |  |
| CCCCNS(=O)(=O)c1ccccc1 | inactive |  |
| OC(CCl)CCl | inactive |  |
| COc1ccccc1/C=C/C=O |  | -9.26% (inactive) |
| O=C(OCc1ccccc1)c1ccccc1O | inactive |  |
| c1cc(-c2ccncc2)ccn1 | inactive |  |
| CC(C)OB(OC(C)C)OC(C)C | inactive |  |
| CC(CCC(=O)O)(c1ccc(O)cc1)c1ccc(O)cc1 | inactive |  |
| CC(C)OC=O | inactive |  |
| COC(=O)C1=C(C)NC(C)=C(C(=O)OCCN(C)Cc2ccccc2)C1c1cccc([N+](=O)[O-])c1 (centres undefined) | 60.8 µM (active) |  |
| CC(C)=CCCC(C)CCO (centres undefined) | inactive |  |
| O=C(c1ccccc1)c1ccc(O)cc1O | 62.3 µM (active) and inactive |  |

Target: Estrogen receptor (Homo sapiens) (UniProt P03372)
Sequence (P03372 whole entry, looked up): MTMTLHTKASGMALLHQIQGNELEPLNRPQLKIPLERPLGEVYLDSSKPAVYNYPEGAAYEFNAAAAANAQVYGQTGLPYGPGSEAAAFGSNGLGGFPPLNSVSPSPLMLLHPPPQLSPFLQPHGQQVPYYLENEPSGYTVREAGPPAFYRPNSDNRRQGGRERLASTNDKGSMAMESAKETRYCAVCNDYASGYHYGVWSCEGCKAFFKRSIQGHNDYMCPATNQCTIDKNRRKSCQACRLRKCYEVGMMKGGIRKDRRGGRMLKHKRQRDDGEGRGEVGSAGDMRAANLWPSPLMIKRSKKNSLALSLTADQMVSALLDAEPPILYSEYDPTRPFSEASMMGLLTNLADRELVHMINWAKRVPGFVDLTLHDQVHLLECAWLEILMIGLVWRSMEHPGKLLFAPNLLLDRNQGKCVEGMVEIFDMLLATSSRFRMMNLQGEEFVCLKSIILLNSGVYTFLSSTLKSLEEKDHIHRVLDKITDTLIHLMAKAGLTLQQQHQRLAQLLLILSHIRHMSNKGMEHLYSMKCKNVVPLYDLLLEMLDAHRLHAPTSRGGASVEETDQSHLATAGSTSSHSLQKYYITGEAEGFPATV
Test: qHTS assay to identify small molecule agonists of the estrogen receptor alpha (ER-alpha) signaling pathway in the presence of an antagonist (AID 1259383; calls by dose curve; also: nearly all actives have a fitted effect of over 15% in size; as to activation: top concentration of the series differs between compounds)
Settings: VM7Luc4E2 cells, ERE-luciferase, +ICI-182,780, 22 h; series mostly up to 92.4 µM; activation: at the top concentration
In short: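 VM7Luc4E2 cells (endogenous full-length ER-alpha, 4×ERE-luciferase) were precultured 5 days in phenol red-free medium with 10% charcoal-stripped FBS, given 10.0nM ICI-182,780 (final), then treated with compounds at 15 concentrations for 22hr at 37C; luminescence read with ONE-Glo.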

| SMILES | Potency |
| --- | --- |
| O=Cc1ccccc1O | inactive |
| C[C@]12CCC(=O)C=C1CC[C@@H]1[C@@H]2C(=O)C[C@@]2(C)[C@H]1CC[C@]2(O)C(=O)CO | inactive |
| c1ccc2sc(SSN3CCOCC3)nc2c1 | inactive |
| OC1CCCCCCCCCCC1 | inactive |
| COC(=O)CCC(=O)OC | inactive |
| CCCCC(CC)COCC1CO1 (centres undefined) | inactive |
| Nc1ccccc1N | inactive and 27.3 µM (active) |
| Nc1ncnc2nc[nH]c12 | inactive |
| Nc1ccc(Nc2ccccc2)cc1 | inactive |
| O=C(/C=C/C=C/c1ccc2c(c1)OCO2)N1CCCCC1 | inactive and 2.17 µM (active) |
| c1ccc2c(c1)Oc1ccccc1S2 | inactive |
| CCCCCCCCCCCO | inactive |
| CCCCOCCOCCOCCO | inactive |
| CCC(C)OC(=O)c1ccc(O)cc1 (centres undefined) | 19.4 µM (active) and 48.6 µM (active) |
| CCC(C)(O)CCCC(C)C (centres undefined) | inactive |
| C=CC(C)(CCC=C(C)C)OC(C)=O (centres undefined) | inactive |
| CCCCNS(=O)(=O)c1ccccc1 | inactive |
| CC(C)OB(OC(C)C)OC(C)C | inactive |
| CC(CCC(=O)O)(c1ccc(O)cc1)c1ccc(O)cc1 | inactive |
| CC(C)OC=O | inactive |
| O=C(c1ccccc1)c1ccc(O)cc1O | 19.7 µM (active) and 30.6 µM (active) |
